# Results published in PubChem BioAssay (Tox21).
# Where “and” joins values, the source holds several entries; their conditions need not be identical. Identical values can stand only once. Records with an inconclusive call do not appear. A call without a number means that no potency is given here. Values without a mark were called inactive. Calls of active or inactive are those of the source. The call rests on the fitted dose curve; in most records, active means well fitted cell-killing curve with a large enough effect in the repeat runs; inconclusive means weak or mixed curves, or effect the other way; inactive means flat fitted curve, though single readings scatter.
# What was measured:
# [1] = cAMP Responsive Elements (CRE) small molecule antagonists, cell-based qHTS assay: qHTS cell viability counter screen (AID 2060913); further: nearly all actives have a fitted effect of over 40% in size
# Outline: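 Cytotoxicity read in the same wells as the CRE-bla HEK293T antagonist assay: after 3 h compound with 0.25 uM NKH477 final and 2 h beta-lactamase substrate, CellTiter-Glo luminescence measured.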
# [2] = cAMP Responsive Elements (CRE) small molecule agonists, cell-based qHTS assay: qHTS cell viability counter screen (AID 2060914); further: nearly all actives have a fitted effect of over 50% in size
# Outline: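 Cytotoxicity was measured as ATP luminescence (CellTiter-Glo, 30 min at room temperature) in the same wells as the CRE-bla FRET read-out. HEK293T CRE-bla cells had 3 h compound exposure at 37C/5% CO2.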
# Potency means the concentration at half of the fitted maximal effect.
Compound,Potency [1],Potency [2],"viability change, negative = cytotoxic [1]","activity change, negative = cytotoxicity [2]"
COc1cc(CC(C)N)cc(OC)c1OC (stereo unspecified),inactive,inactive,–,–
C#CCN1C(=O)COc2cc(F)c(N3C(=O)C4=C(CCCC4)C3=O)cc21,inactive,inactive,–,–
C#CCC1=C(C)C(OC(=O)C2C(C=C(C)C)C2(C)C)CC1=O (stereo unspecified),inactive,inactive,–,–
Clc1ccc2ccccc2c1,inactive,inactive,–,–
COc1c(C(C)(C)C)cc([N+](=O)[O-])c(C)c1[N+](=O)[O-],inactive,inactive,–,–
O=C1c2ccccc2C(=O)c2ccccc21,–,–,7.37% [at 18.9 µM],0.739% [at 18.9 µM]
CCC(=O)O[C@H]1CC[C@H]2[C@@H]3CCC4=CC(=O)CC[C@]4(C)[C@H]3CC[C@]12C,inactive,inactive,–,–
O=C(Cl)c1ccc(Cl)cc1,inactive,inactive,–,–
Cn1c(-c2ccccc2)cc(-c2ccccc2)[n+]1C,inactive,inactive,–,–
Nc1cc2c3c(c1)C(c1ccccc1)=N[C@@H](NC(=O)c1cccnc1)C(=O)N3CC2,inactive,inactive,–,–
Cn1c(CCCC(=O)O)nc2cc(N(CCCl)CCCl)ccc21,inactive,inactive,–,–
CCCCOP(=O)(O)OCCCC,inactive,inactive,–,–
CC(C)OC(=O)Nc1ccccc1,inactive,inactive,–,–
COP(=O)(OC)OC,inactive,inactive,–,–
CC(C)(C)OC(=O)c1ncn2c1[C@@H]1CCCN1C(=O)c1c(Br)cccc1-2,inactive,inactive,–,–
CCCCCCCCCCCCCCCC[N+](C)(C)C,54.5 µM (active),29.5 µM (active) and 61.1 µM (active) and 26.6 µM (active),–,–
Cc1cccc(N)c1N,inactive,inactive,–,–
CCOP(=S)(OCC)Oc1nc(Cl)n(C(C)C)n1,inactive,inactive,–,–
BrCC1CO1 (stereo unspecified),inactive,inactive,–,–
C=CCO,inactive,inactive,–,–
N#CCCO,inactive,inactive,–,–
O=C(O)COc1nc(Cl)c(Cl)cc1Cl,inactive,inactive,–,–
CC(=O)Nc1cc([As](=O)(O)O)ccc1O,inactive,inactive,–,–
ClC1C(Cl)C(Cl)C(Cl)C(Cl)C1Cl (stereo unspecified),inactive,inactive,–,–
Cc1ccc([N+](=O)[O-])cc1,inactive,inactive,–,–
CC(Oc1ccc(Oc2ncc(C(F)(F)F)cc2Cl)cc1)C(=O)O (stereo unspecified),inactive,inactive,–,–
CN(C)C(=S)S,inactive,inactive,–,–

Compound,Potency [1],Potency [2],"viability change, negative = cytotoxic [1]","activity change, negative = cytotoxicity [2]"
CC(Cl)(Cl)C(=O)O,inactive,inactive,–,–
Cc1c([N+](=O)[O-])cc2c(c1[N+](=O)[O-])C(C)(C)CC2(C)C,inactive,inactive,–,–
C=C(C)C(=O)[O][Sn]([CH2]CCC)([CH2]CCC)[CH2]CCC,7.7 µM (active),4.86 µM (active),–,–
O=c1nc(O)n(Cl)c(=O)n1Cl,inactive,inactive,–,–
CCn1cc[n+](C)c1 (tested in a mixture with another compound),inactive,inactive,–,–
N#CC(CCc1ccc(Cl)cc1)(Cn1cncn1)c1ccccc1 (stereo unspecified),inactive,inactive,–,–
C1CCNCC1,inactive,inactive,–,–
CCCN(CCC)CCc1c[nH]c2ccccc12,inactive,inactive,–,–
Nc1ccccc1,inactive,inactive,–,–
Nc1ccc(N)cc1,inactive,inactive,–,–
N=C(N)[Se],inactive,inactive,–,–
OCCOc1ccccc1,inactive,inactive,–,–
O=[N+]([O-])c1c(Cl)c(Cl)c(Cl)c(Cl)c1Cl,inactive,inactive,–,–
C=C(C#N)CCC#N,inactive,inactive,–,–
Nc1cc(Cl)ccc1Cl,inactive,inactive,–,–
CCOC(=O)C(Cl)C(C)=O (stereo unspecified),inactive,inactive,–,–
Cc1cc(C)c(C(=O)P(=O)(C(=O)c2c(C)cc(C)cc2C)c2ccccc2)c(C)c1,inactive,inactive,–,–
O=C(O)C1(c2ccc3c(c2)OC[C@H](Cc2ccc(-c4ccccc4)cc2)[C@H]3O)CCCC1,inactive,inactive,–,–
O.O.O.O.O.O.O=S(=O)([O-])[O-].[Ni+2],inactive,inactive,–,–
CC(C)=CCN1CC[C@@]2(C)c3cc(O)ccc3C[C@@H]1[C@@H]2C,inactive,inactive,–,–
CNC(=O)O/N=C(/CSC)C(C)(C)C,inactive,inactive,–,–
CCOc1nc(F)cc2nc(S(=O)(=O)Nc3c(Cl)cccc3Cl)nn12,inactive,inactive,–,–
Cc1ccc(N)cc1,inactive,inactive,–,–
CC(=O)CC(c1ccc(Cl)cc1)c1c(O)c2ccccc2oc1=O (stereo unspecified),inactive,inactive,–,–
O=C(O)CC(Cl)C(=O)O (stereo unspecified),inactive,inactive,–,–
CC(Cc1ccc(OCC(=O)O)cc1)NCC(O)c1csc(C(F)(F)F)n1 (stereo unspecified),inactive,inactive,–,–
